Experimental data taken from PubChem BioAssay (NCATS).
Inconclusive results are not listed. Where a call stands in place of a potency, no number is given. The source made the active and inactive calls. Calls come from the whole dose curve; as a rule, active = well fitted cell-killing curve with a large enough effect; inconclusive = small, poorly fitted or top-dose-only effect; inactive = no such curve, though single readings can be large or run the other way.
Potency is the fitted concentration of half-maximal effect.

Assay: qHTS of pediatric cancer cell lines to identify multiple opportunities for drug repurposing: Primary screen for NB-EBc1 cells (AID 1347095)
Details: NB-EBc1 neuroblastoma viability, CellTiter-Glo luminescence, 48 h; series mostly up to 46 µM
Description: Drug repurposing or repositioning has been offered as a strategy for drug development in oncology programs. This approach has special potential for childhood cancers and other rare or orphan diseases, where the expected return on new drug development has been a disincentive to pharmaceuticals. […] In this project we exploit the poly-pharmacology of drugs to discover new indications via phenotypic screening of a panel of 19 well-characterized cell lines derived from solid tumors seen in children and adolescents. The goal is to identify approved drugs with previously unrecognized anticancer properties that has the potential to reveal new mechanisms and biological processes involved in carcinogenesis or drug resistance. We employed a titration-based paradigm (quantitative high-throughput screening or qHTS), where all compounds were tested at multiple concentrations for their effect on cell viability. Concentration-response curves (CRCs) were derived directly from the primary screen, and both potency and efficacy values were used to identify compounds with robust bioactivity profiles. We screened the NIH Chemical Genomics Center (NCGC) Pharmaceutical Collection (NPC) and Mechanism Interrogation Plate (MIPE) small molecule collections of approved and investigational compounds against these cell lines; and measured metabolically active cells after 48 hours of compound treatment as a proxy for cell viability. […] Assay Submitter: Nathalia J. Martinez, National Center for Advancing Translational Sciences, National Institutes of Health, Rockville, MD, USA; email: natalia.martinez@nih.gov Shen, M et al. Quantitative high-throughput phenotypic screening of pediatric cancer cell lines identifies multiple opportunities for drug repurposing. Oncotarget 2017 Dec 19;9(4):4758-4772. PMID 29435139.
The cells were obtained from University of North Carolina (UNC), Pediatric Preclinical Testing Program (PPT), and Coriell Institute (CI). qHTS cell viability assay: Cells were assayed in growth media at a density of 500-1,000 cells/well. Five microliters of cells were dispensed into 1,536-well, white, solid-bottom, TC-treated plates (Greiner Bio One) using a multidrop dispenser and incubated at 37 degrees C, 5% CO2, under a humidified atmosphere for 5 hours. Twenty-three nanoliters of compounds and controls (neutral control DMSO or positive control bortezomib at final concentration of 2.3 µM) were subsequently transferred by Kalypsys pintool. For primary screens, the MIPE collection was tested at 11-point dilutions (final concentrations range from 0.78 nM to 46 µM) and the NPC collection at 8-point dilutions (final concentrations range from 0.59 nM to 46 µM). Compounds tested in follow-up screens were assayed at 11-point dilutions. Cells were incubated for 48 hours, followed by addition of 3 µL of CellTiter-Glo (Promega). After a 15 min incubation at room temperature, samples were analyzed for luminescence intensity using a ViewLux High-throughput CCD imager equipped with clear filters.
In the case of `CC[N+]1(CC)CCC(=C(c2ccccc2)c2ccccc2)C1C` (stereo not given), the Potency is reported as “inactive”.
In the case of `O=C1CCCc2c(O)cccc21`, the Potency is reported as “inactive”.
For `OCCOCCN1CCN(C(c2ccccc2)c2ccc(Cl)cc2)CC1` (stereo not given), the Potency was “inactive”.
For `O=C1c2ccccc2CCc2ccccc21`, the Potency was “inactive”.
In the case of `CCCCCCCCCCCCCCCC[n+]1ccccc1`, the Potency is reported as 18.8 µM (active).
With `Cc1nc(C2CCCCC2)c(-c2ccc(S(N)(=O)=O)c(F)c2)o1` the Potency was “inactive”.
For `O=C(NN1CCCC1)NS(=O)(=O)c1ccc(Cl)cc1`, the Potency was “inactive”.
For `O=c1[nH]c2ccccc2c(=O)n1CCCl`, the Potency was “inactive”.
For `CC(C)C(=O)Nc1cccc(C2CN3CCSC3=N2)c1` (stereo not given), the Potency was “inactive”.
With `O=C(O)CCCC[C@@H]1SC[C@@H]2NC(=O)N[C@@H]21` the Potency was “inactive”.
In the case of `CC[C@@]1(O)C(=O)OCc2c1cc1n(c2=O)Cc2c-1nc1ccccc1c2/C=N/OC(C)(C)C`, the Potency is reported as 0.0211 µM (active).
With `CC[C@@H]([C@H](C)O)n1ncn(-c2ccc(N3CCN(c4ccc(OC[C@@H]5CO[C@@](Cn6cncn6)(c6ccc(F)cc6F)C5)cc4)CC3)cc2)c1=O` the Potency was 21.1 µM (active).
With `COc1ccc(CCC(C)=O)cc1` the Potency was “inactive”.
With `CC(C)=CCC/C(C)=C/CC/C(C)=C/CCC(=O)OC/C=C(\C)CCC=C(C)C` the Potency was “inactive”.
For `Cc1cc(=O)oc2cc(O[C@@H]3SC[C@@H](O)[C@H](O)[C@H]3O)ccc12`, the Potency was “inactive”.
In the case of `C=C(C)C(=O)OCC(O)CO` (stereo not given), the Potency is reported as “inactive”.
In the case of `CCOc1ccccc1OCC1CNCCO1` (stereo not given), the Potency is reported as “inactive”.
For `CCN(CC)CC(=O)OCC(=O)[C@@]1(O)CC[C@H]2[C@@H]3CCC4=CC(=O)CC[C@]4(C)[C@H]3[C@@H](O)C[C@@]21C`, the Potency was “inactive”.
In the case of `Cc1ccc2c(Cl)cc(Cl)c(O)c2n1`, the Potency is reported as “inactive”.
In the case of `CN(C(=O)C(Cl)Cl)c1ccc(OC(=O)c2ccco2)cc1`, the Potency is reported as “inactive”.
In the case of `CC(=O)[C@H]1CC[C@H]2[C@@H]3C=CC4=CC(=O)CC[C@@]4(C)[C@@H]3CC[C@]12C`, the Potency is reported as “inactive”.
In the case of `Nc1c(I)cc(I)c(C(=O)N(CCC(=O)O)c2ccccc2)c1I`, the Potency is reported as “inactive”.
With `Cc1nc(N)nc(N)c1-c1ccc(Cl)c(Cl)c1` the Potency was 0.422 µM (active).
With `CC(C)C[C@H](NC(=O)CNC(=O)[C@H](Cc1ccc(O)cc1)NC(=O)[C@H](CO)NC(=O)[C@H](Cc1c[nH]c2ccccc12)NC(=O)[C@H](Cc1cnc[nH]1)NC(=O)[C@@H]1CCC(=O)N1)C(=O)N[C@@H](CCCN=C(N)N)C(=O)N1CCC[C@H]1C(=O)NCC(N)=O` (stereo in doubt) the Potency was “inactive”.
For `CCCCOCCOC(=O)c1cccnc1`, the Potency was “inactive”.
In the case of `OC1(c2ccccc2)CCNCC1`, the Potency is reported as “inactive”.
For `NS(=O)(=O)c1cc2c(cc1Cl)CN(C1CCCCC1)C2=O`, the Potency was “inactive”.
For `COc1cc(NS(=O)(=O)c2ccc(N)cc2)nc(C)n1`, the Potency was “inactive”.
With `COCCc1ccccn1` the Potency was “inactive”.
For `O=C(O)Cc1ccc(OCCNC[C@H](O)c2ccccc2)cc1`, the Potency was “inactive”.
In the case of `CO[C@@H]1[C@@H](O[C@@H]2O[C@H](C)[C@@H](O[C@H]3C[C@@](C)(O)[C@@H](O)[C@H](C)O3)[C@H](N(C)C)[C@H]2O)[C@@H](CC=O)C[C@@H](C)[C@@H](O[C@@H]2CC[C@H](N(C)C)[C@@H](C)O2)/C=C/C=C/C[C@@H](C)OC(=O)C[C@H]1OC(C)=O`, the Potency is reported as “inactive”.
For `COC(=O)CCCCC(CCSS/C(CCO)=C(\C)N(C=O)Cc1cnc(C)nc1N)SC(C)=O` (stereo not given), the Potency was “inactive”.
With `N=C(N)c1ccc(OCCCOc2ccc(C(=N)N)cc2)cc1` the Potency was “inactive”.
With `CC(=O)N(CC(=O)N(C)C)c1ccccc1` the Potency was “inactive”.
In the case of `C1N2CN3CN1CN(C2)C3`, the Potency is reported as “inactive”.
With `COCCc1ccc(OCC2CO2)cc1` (stereo not given) the Potency was “inactive”.
In the case of `CC(C)(C)c1cc(C=O)cc(C(C)(C)C)c1O`, the Potency is reported as “inactive”.
In the case of `C[N+](C)(CCOc1ccccc1)Cc1cccs1`, the Potency is reported as “inactive”.
With `Cc1cc2nc3ccc(=[N+](C)C)cc-3sc2cc1N` the Potency was 10.6 µM (active).
With `[O-][n+]1cccc(/C(Cl)=N/OC[C@@H](O)CN2CCCCC2)c1` the Potency was “inactive”.
